# An excerpt weighted towards active compounds, which were near 19% of everything screened.
# HT1080NT lethal – kills 2HG-producing HT-1080-NT fibrosarcoma cells; HT-1080-NT fibrosarcoma viability, CellTiter-Glo ATP luminescence, 48 h; Potency, µM (doses to about 46.1 µM), for inactives: at the top dose activity, negative = less viability, actives largely listed as cytotoxic; 360,000 tested, 1.6% active;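 further: NT is the 2HG producing partner of a matched IDH1 knockdown line; potency means the concentration at half of the fitted maximal effect; 0% = DMSO-treated cells and -100% = media-only wells without cells; nearly all actives have a fitted effect of over 55% in size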
#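 Luminescent CellTiter-Glo readout after 48 hours of compound exposure at 37 degrees C defined viability of HT-1080-NT cells. Activity was normalized to DMSO wells and cell-free media wells; concentration-response curves were fitted and assigned curve classes.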
# TDP1 cell CPT – DT40-hTDP1 cell growth loss with CPT; chicken DT40 Tdp1-/-;hTDP1 cells + 20 nM CPT, ATP luminescence, 48 h; Potency, µM (titrated, usually from 46.2 µM), inactives show at the highest dose activity change, negative = growth inhibition, hits mostly inhibitors; 420,000 tested, 12% active; further: potency means the concentration at half of the fitted maximal effect; nearly all actives have a fitted effect of over 55% in size
#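 Cell growth measured by CellTiter-Glo luminescence after a minimum 48 h, 37 C compound exposure with 20 nM CPT in Tdp1-knockout DT40 cells stably expressing hTDP1, seeded 400/well; qHTS titration format.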
# TDP1 cell noCPT – qHTS for Inhibitors of human tyrosyl-DNA phosphodiesterase 1 (TDP1): qHTS in cells in absence of CPT. DT40 Tdp1-/- hTDP1 cells, no CPT, ATP luminescence, 48 h. Potency, µM (highest dose often 46.2 µM), without a hit: top-dose activity change, negative = growth inhibition, hits mostly inhibitors. 420,000 tested, 15% active. AID 686978, 2013; further: potency means the concentration at half of the fitted maximal effect; nearly all actives have a fitted effect of over 55% in size
#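 Growth of hTDP1-complemented DT40 Tdp1-knockout cells is measured by ATP luminescence after at least 48 hr compound exposure at 37 °C, with DMSO substituting for the 20 nM CPT used in the parallel screen.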
# HT1080 IDH1KD tx – toxicity to HT-1080 IDH1 knockdown cells (counter line); Potency, µM (doses to about 46.1 µM), without a hit: at the highest dose activity, negative = toxicity, most hits filed as cytotoxic; 360,000 tested, 2% active; HT-1080 IDH1 knockdown viability, ATP luminescence, 48 h;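 further: potency means the concentration at half of the fitted maximal effect; 0% = DMSO wells and -100% = cell-free medium wells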
#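 CellTiter-Glo luminescence after 48 h compound exposure at 37 degrees C of IDH1-knockdown HT-1080 cells in 5% FBS RPMI. %Activity scaled between DMSO wells and cell-free media wells, with curves fitted and assigned curve classes.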
# IL-1B inflam inh – inflammasome signaling inhibition, IL-1 beta readout; activity change, % at 57.5 µM; 360,000 tested, 4.7% active; THP-1 LPS/ATP IL-1B secretion, AlphaLISA, 16 h; active compounds read low; in the data active means activity change below about -50%; inconclusive means mostly about -30% to -49%
#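 Secreted IL-1B measured by AlphaLISA bead assay after 16 h compound exposure of THP-1 cells; compounds (final up to 57.5 uM) added 1 h before LPS (250 ng/mL) and ATP (1.25 mM) stimulation; lower signal means less secretion.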
# * marks the source's active call; other numbers are inactive results; ? = inconclusive; nt = not tested or not shown; [ ] = another dose, or the depositor's remark. Unless noted, the call rests on the fitted dose curve; in most records, active means well fitted curve in the direction sought with a large enough effect; inconclusive means small, poorly fitted or top-dose-only effect, or another doubt; inactive means no such curve, though single readings can be large; an effect the other way counts as inactive or inconclusive. Unless noted, on the % scale 0 is the no-effect control and ±100 the full control effect.
SMILES,HT1080NT lethal,TDP1 cell CPT,TDP1 cell noCPT,HT1080 IDH1KD tx,IL-1B inflam inh
Cc1ccc(CCC(=O)Nc2ncc(Cc3cccc(Cl)c3Cl)s2)o1,0.731µM*,0.0231µM*,0.0164µM*,?,14.4
COc1ccc(N(C(=O)c2cccnc2)S(=O)(=O)c2ccc(Cl)cc2)cc1,-10.0%,?,-14.9%,-3.6%,-15.7
Cc1ccc(NS(=O)(=O)c2ccc(NC(=O)c3ccc(Br)o3)cc2)c(C)c1,?,?,25.9µM*,?,-25.1
CC(=O)c1ccc(NC(=O)/C(=C\c2cccs2)NC(=O)c2ccco2)cc1,-24.4%,-5.2%,8.8%,-12.1%,0.0
COc1ccc(OCCNS(=O)(=O)c2ccc3oc4ccccc4c3c2)cc1,-0.2%,?,-27.7%,-1.9%,12.7
COC(=O)c1scc(C)c1S(=O)(=O)Nc1ccc(C)cc1,?,-23.3%,?,?,nt
CCC(=O)OC1C2CC3=C4CC(=O)OC(c5ccoc5)[C@]4(C)CCC3[C@@](C)(C2=O)C(CC(=O)OC)C1(C)C (stereo not given in full),nt,-2.0%,-1.6%,nt,nt
Cc1nc(CC(=O)NCC2Cc3cc(F)cc(-c4ccc(F)c(C)c4)c3O2)cs1 (stereo not given),nt,6.7%[9.04 µM],13µM*,nt,nt
CC1CCc2c(sc(NC(=S)NC(=O)c3ccccc3)c2C#N)C1 (stereo not given),13.8%,?,?,23.7%,-9.7
CCc1nc2c(OCc3cccc(Cl)c3)cccn2c1N(C)C(=O)C(C)C,-21.3%,16.4µM*,18.4µM*,-14.9%,22.1
COc1ccc(-c2nnn(CC(=O)N(CC(=O)NC3CCCC3)Cc3cccs3)n2)cc1OC,4.5%,-14.6%,-22.8%,-18.0%,-13.1
Cc1csc(C(C)N(C)C(=O)c2cnn(-c3nccc(-c4cc(C)sc4C)n3)c2C)n1 (stereo not given),nt,-5.6%[9.04 µM],?,nt,nt
CCN(CC)CCCOc1ccc(Cl)c(Cl)c1,-1.9%,-27.8%,?,-20.4%,-73.5*
Nc1nc(N)nc(-c2ccc(Cl)c(Cl)c2)n1,-5.2%,20.6µM*,11.6µM*,-1.5%,-29.8
COc1ccc(-c2cnc3c(NC=O)cc(-c4cc(OC)c(OC)c(OC)c4)cn23)cc1OC,?,6.51µM*,5.17µM*,?,-27.9
COC(=O)c1c(-c2ccc(Cl)cc2)noc1N1CCN(c2cccc(C)c2C)CC1,nt,16.4µM*,?,nt,nt
CSc1ccc(CCNC(=O)c2sc3ncccc3c2-n2cccc2)cc1,nt,16.4µM*,25.9µM*,nt,nt
O=C(COc1ccc(Br)cc1)N(Cc1ccco1)C1CCS(=O)(=O)C1 (stereo not given),-1.3%,-18.4%,2.9%,3.7%,17.1
COC(=O)[C@@]12C[C@@H](CC(=O)N3CCCCC3)C(=O)N(Cc3ccccc3)C1=CCC(C)(C)C2,-2.1%,?,18.4µM*,-7.4%,-18.8
O=S(=O)(c1cccc(Cn2nnc(-c3ccccc3)n2)c1)N1CCOCC1,-11.1%,23.1µM*,20.6µM*,-2.5%,15.3
S=C(N/N=C1\CCc2ccccc21)NC1CCCCC1,-3.1%,?,23.1µM*,-14.5%,39.2
Cc1cc(C(=O)Nc2cccc(S(=O)(=O)N3CCCCC3)c2)c2ccccc2n1,-27.0%,?,?,-19.3%,6.5
O=[N+]([O-])c1ccc(/C=N/Nc2nc(N3CCCCC3)nc(N3CCCCC3)n2)cc1,7.8%,?,16.4µM*,10.2%,-13.6
CN(Cc1ccccc1)C(=O)[C@@H]1CCCN1C(=O)[C@@H]1CCCN1C(=O)OC(C)(C)C,14.2%,-21.8%,-27.8%,6.7%,0.0
CCC1=C(OC(=O)N(CC)CC)N2C(=O)OC(=NCC3CC3)[C@]2(Cc2ccccc2)[C@H]2C1=CC[C@H]1C(=O)N(C)C(=O)[C@H]12,-3.6%,18.4µM*,18.4µM*,-8.9%,0.0
CCC1Sc2ccc(S(=O)(=O)CCC(=O)Nc3cccc(Br)c3)cc2NC1=O (stereo not given),-1.1%,-25.2%,5.1%,-23.1%,35.1

# Source: PubChem (National Center for Advancing Translational Sciences (NCATS))
